From PubChem BioAssay
Activity calls are given as the source filed them. How the calls were made is not given here.

Test: inhibition of 3D7 malaria parasite growth – strain 3D7 (AID 2306);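 further: 0% = DMSO wells and 100% = chloroquine plus artemisinin control wells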
Settings: P. falciparum 3D7 erythrocytic growth, LDH absorbance, 72 h; at 2 µM; hits give high values

Growth inhibition, active:
CC(C)CCN=C(N)c1ccc(OCCCCCOc2ccc(C(N)=NCCC(C)C)cc2)cc1 98%, COc1ccc2nccc([C@@H](O)CN3CCC(NCc4cn5cc(F)ccc5n4)CC3)c2c1 96%, CS(=O)(=O)c1ccc(CCNCc2ccc(-c3ccc(CN(C(=O)C4CC(=O)c5ccccc54)C4CCN(Cc5ccccc5)CC4)cc3)nc2)cc1 (stereo not given) 100%, Cc1[nH]c(C)c(-c2ccc(C(=O)c3ccc(Cl)cc3)cc2)c(=O)c1Br 97%, CCCNCc1ccc(-c2ccc(CN(CCOC)C(=O)c3ccccc3)cc2)nc1 94%, CC(C)C(NC(=O)Cc1cccc2ccccc12)C(=O)Nc1cccc(C#N)c1 (stereo not given) 92%, COc1ccccc1CCNc1nc(C)cc(N[C@@H](CC(C)C)C(=O)Nc2ccccc2)n1 101%, CCC1(CC)CN(c2ccccc2)c2ccc(O)cc2S(=O)(=O)C1CC(C)C (stereo not given) 96%, O=C(Nc1cc(C(F)(F)F)ccc1Cl)c1ccc(Cn2cc(Br)cn2)cc1 91%, COc1cccc(NC(=O)Nc2ccc(-c3oc(C(=O)NCC(c4ccccc4)N(C)C)cc3-c3ccncc3)cc2)c1 (stereo not given) 101%, CC(Cc1ccc(NC(=O)c2ccc(CNCc3ccccc3)cc2)cc1)N(CCc1cccc(Cl)c1)C(=O)OC(C)(C)C (stereo not given) 95%, NC(=NCCc1ccc(Cl)c(Cl)c1)c1ccc2ccccc2c1 100%, O=C(NC1CCCc2ccccc21)C1CCCN(C(=O)c2ccc(O)c(-c3ccc(Cl)c(Cl)c3)c2)C1 (stereo not given) 88%, CC(C)CNC(=O)c1cncc(-c2ccc(CNCCCc3ccccc3)cc2)c1 101%, O=C(/C=C/c1ccc(Cl)c(Cl)c1)NCCCCCN1CCC(NC(=S)Nc2ccc(F)cc2F)CC1 100%, CN(C)C(C)(C)CN(Cc1ccc(-c2ccc(C(F)(F)F)cc2)cc1)C(=O)Cn1c(CCc2cccc(F)c2F)nc(=O)c2ccccc21 95%, CCc1cccc2c(C#N)cn(CC(=O)Nc3ccc(OC)cc3)c12 97%, COc1ccc2c(CCNc3nc(SC)ncc3C(=O)NCCc3ccc(F)cc3)c[nH]c2c1 91%, COc1ccc(C(=O)[C@H]2C[C@@H]2CN(C)CCC(O)c2ccc(Cl)c(Cl)c2)cc1 (stereo not given in full) 94%, Cc1nc(N)nc(N)c1-c1ccc(Br)cc1 98%, COc1cc(Cc2cnc(N)nc2N)ccc1OCC(=O)Nc1ccc(C)cc1 95%, O=C(/C=C/c1ccc(C(F)(F)F)cc1)NCCCCCN1CCN(C(=O)Nc2ccc(F)c(Cl)c2)CC1 89%, O=C(NCc1cccc(OC(F)(F)F)c1)c1cnc2c(c1)nc(-c1cnc(-c3ccccc3)[nH]1)n2CCc1cnc[nH]1 99%, Cc1cccc2[nH]c(-c3ccc(-c4ccc(CN5CCN(CCN6CCOCC6)CC5)cc4)cc3)nc12 98%, Cc1nc(NCCCn2ccnc2)cc(-c2cncc(-c3ccc(OC(F)(F)F)cc3)c2)n1 99%, Oc1ccc2[nH]cc(C3CCN(CCC(c4ccccc4)c4ccccc4)CC3)c2c1 90%, COc1ccc2nccc(N3CCC(NCCNCc4ccc5c(n4)NC(=O)CS5)C3)c2n1 (stereo not given) 100%, COc1cc(C)nc2ccc(NC(=O)c3ccc(C(=O)Nc4ccc5nc(C)cc(OC)c5c4)cc3)cc12 96%, Cn1nc(-c2cccc(CN[C@@H]3CCc4ccc(O)cc43)c2)c2cnc(NC3CCCC3)nc21 100%, Oc1ccc(CCNc2nc(NCCCOc3ccccc3-c3cccnc3)nc(N3CCNCC3)n2)cc1 92%, CC(C)N1CCN(C(CN2CCN(CCCOc3cccc4ccccc34)CC2)c2ccc(F)cc2)CC1 (stereo not given) 101%, O=C(Nc1cccc([N+](=O)[O-])c1)Nc1ccc(Cl)c(C(F)(F)F)c1 96%, NC1CCN(c2nc(NCCCc3ccc(O)cc3)nc(NCc3ccccc3-c3ccc(C(F)(F)F)cc3)n2)CC1 101%, CCc1ccc(-c2nc3cc(NC(=O)c4cc([N+](=O)[O-])cc([N+](=O)[O-])c4)ccc3o2)cc1 93%, FC(F)(F)c1ccc2nc(-c3ccc(-c4ccc(CNCc5cnn(-c6ccccc6)n5)cc4)cc3)[nH]c2c1 100%, Cc1ccc(C(=O)Nc2ccc(Nc3ccnc4cc(-c5ccccn5)ccc34)cc2O)cc1 100%, COc1ccc(-c2ccc(NC(=O)c3ccc(C#N)cc3)cc2)cc1CN(C)CCN(C)C 96%, COc1cccc(-c2ccc3c(-c4ccc(F)cc4)cnc(N)c3c2)c1 100%, COc1ccc(CNC(=O)NC2CCN(c3ccnc(Nc4ccc(F)cc4)n3)CC2)cc1 87%, O=C(NCCc1ccccc1)N(Cc1ccc(-c2cccc(CN3CCNCC3)c2)cc1)C1CCN(Cc2ccccc2)CC1 90%
